# Measured values taken from PubChem BioAssay (EPA / NIEHS).
# Active and inactive are the calls of the source. Rule for the calls: active = hit-call score of the fitted dose curve at least 0.9, where 1 is the maximum; inactive = score below 0.9.
# Tests used:
# Conditions in all cases: mRNA level, 48 h; actives raise or lower the signal
# [1] = read-out: JUN Transcription Factor, JUN (gene 3725); test: LTEA_HepaRG_JUN: Life Technologies and Expression Analysis (LTEA) Assay for JUN Transcription Factor using HepaRG (AID 2283513)
# Method in brief: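 Human HepaRG liver cells receive test chemicals in 0.5% DMSO for 48 h across an eight-point range topping at 100 uM. Expression changes in JUN are scored in both directions against the DMSO vehicle.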
# [2] = read-out: Lipase C (LIPC), LIPC (gene 3990); test: LTEA_HepaRG_LIPC: Life Technologies and Expression Analysis (LTEA) Assay for Lipase C (LIPC) using HepaRG (AID 2283514)
# Method in brief: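 Differentiated human HepaRG cells in serum-free induction medium were exposed in duplicate for 48 h to eight concentrations (top 100 uM, half-log steps, 0.5% DMSO). LIPC mRNA was quantified by TaqMan qRT-PCR, normalized to ACTB, GAPDH and POLR2A, with bidirectional fitting versus DMSO.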
# [3] = read-out: Lipoprotein lipase (LPL), LPL (gene 4023); test: LTEA_HepaRG_LPL: Life Technologies and Expression Analysis (LTEA) Assay for Lipoprotein lipase (LPL) using HepaRG (AID 2283515)
# Method in brief: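 Differentiated human HepaRG cells in serum-free induction medium were exposed in duplicate for 48 h to eight half-log concentrations (top 100 uM) in 0.5% DMSO. LPL mRNA was quantified by TaqMan qRT-PCR, normalized to ACTB, GAPDH and POLR2A.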
# [4] = read-out: MicroRNA 122 (MIR122), gene 406906; test: LTEA_HepaRG_MIR122: Life Technologies and Expression Analysis (LTEA) Assay for MicroRNA 122 (MIR122) using HepaRG (AID 2283516); note: the transcript read is the microRNA miR-122
# Method in brief: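 HepaRG, 48 h exposure, 8-pt half-log from 100 uM, 0.5% DMSO; TaqMan qRT-PCR; bidirectional fit vs DMSO.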
# [5] = read-out: matrix metalloproteinase-10 (MMP10), MMP10 (gene 4319); test: LTEA_HepaRG_MMP10: Life Technologies and Expression Analysis (LTEA) Assay for matrix metalloproteinase-10 (MMP10) using HepaRG (AID 2283517)
# Method in brief: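 HepaRG, collagen I, ~100,000 cells/well; serum-free induction medium; 48 h exposure, duplicate, 8-pt half-log to 100 uM, 0.5% DMSO. Readout: TaqMan qRT-PCR, normalized to ACTB/GAPDH/POLR2A; bidirectional fit vs DMSO.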
# [6] = read-out: MYC, MYC (gene 4609); test: LTEA_HepaRG_MYC: Life Technologies and Expression Analysis (LTEA) Assay for MYC using HepaRG (AID 2283518)
# Method in brief: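 Cells are thawed, plated and cultured 48 h, then treated for 48 h with test chemicals (eight half-log concentrations from 100 uM, 0.5% DMSO vehicle). RNA is isolated and MYC expression quantified by qRT-PCR against three housekeeping genes.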
# [7] = read-out: matrix metalloproteinase-3 (MMP3), MMP3 (gene 4314); test: LTEA_HepaRG_MMP3: Life Technologies and Expression Analysis (LTEA) Assay for matrix metalloproteinase-3 (MMP3) using HepaRG (AID 2283519)
# Method in brief: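 Differentiated human HepaRG cells, plated 48 h on collagen I, were exposed in duplicate for 48 h in serum-free induction medium to eight half-log concentrations up to 100 uM in 0.5% DMSO. MMP3 mRNA was quantified by TaqMan qRT-PCR, normalised to ACTB, GAPDH and POLR2A.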
# [8] = read-out: Paternally Expressed 10 (PEG10), PEG10 (gene 23089); test: LTEA_HepaRG_PEG10: Life Technologies and Expression Analysis (LTEA) Assay for Paternally Expressed 10 (PEG10) using HepaRG (AID 2283520);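 for AC50: PEG10 transcript by qRT-PCR normalised to ACTB GAPDH and POLR2A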
# Method in brief: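 Chemicals tested on HepaRG cells for 48 h, highest concentration 100 uM. PEG10 expression assessed by qRT-PCR relative to DMSO control.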
# [9] = read-out: Protein phosphatase 2A (PPP2R4), PTPA (gene 5524); test: LTEA_HepaRG_PPP2R4: Life Technologies and Expression Analysis (LTEA) Assay for Protein phosphatase 2A (PPP2R4) using HepaRG (AID 2283522)
# Method in brief: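 Gene-expression endpoint in HepaRG hepatic cells: 48 h treatment across eight half-log concentrations up to 100 uM in 0.5% DMSO. PPP2R4 mRNA by qRT-PCR, normalized to three endogenous control genes.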
# [10] = read-out: Phosphatase and tensin (PTEN), PTEN (gene 5728); test: LTEA_HepaRG_PTEN: Life Technologies and Expression Analysis (LTEA) Assay for Phosphatase and tensin (PTEN) using HepaRG (AID 2283523)
# Method in brief: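 Differentiated human HepaRG cells, plated 48 h then switched to serum-free induction medium, were exposed in duplicate for 48 h to eight half-log concentrations up to 100 uM in 0.5% DMSO. PTEN mRNA measured by TaqMan qRT-PCR, normalized to ACTB/GAPDH/POLR2A, bidirectional fit versus DMSO.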
# [11] = read-out: solute carrier (SLC22A1), SLC22A1 (gene 6580); test: LTEA_HepaRG_SLC22A1: Life Technologies and Expression Analysis (LTEA) Assay for solute carrier (SLC22A1) using HepaRG (AID 2283524)
# Method in brief: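 Human HepaRG cells were plated 48 h, switched to serum-free induction medium, then exposed in duplicate for 48 h to 8-point half-log series from 100 uM in 0.5% DMSO. SLC22A1 mRNA measured by qRT-PCR, normalized to ACTB/GAPDH/POLR2A, fitted bidirectionally versus DMSO.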
# [12] = read-out: Pyruvate Dehydrogenase Kinase 4 (PDK4), PDK4 (gene 5166); test: LTEA_HepaRG_PDK4: Life Technologies and Expression Analysis (LTEA) Assay for Pyruvate Dehydrogenase Kinase 4 (PDK4) using HepaRG (AID 2283525)
# Method in brief: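 Differentiated human HepaRG cells, pre-cultured 48 h, were exposed in duplicate for 48 h in serum-free induction medium to eight half-log concentrations up to 100 uM in 0.5% DMSO. PDK4 mRNA was quantified by qRT-PCR, normalized to ACTB, GAPDH and POLR2A, bidirectional fitting versus DMSO.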
# [13] = read-out: NAD(P)H dehydrogenase [quinone] 1 (NQO1), NQO1 (gene 1728); test: LTEA_HepaRG_NQO1: Life Technologies and Expression Analysis (LTEA) Assay for NAD(P)H dehydrogenase [quinone] 1 (NQO1) using HepaRG (AID 2283526)
# Method in brief: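 Human HepaRG hepatic cells received chemicals for 48 h in serum-free induction medium with 0.5% DMSO, up to 100 uM. Expression was assessed by TaqMan qRT-PCR against housekeeping controls and fitted bidirectionally against DMSO.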
# [14] = read-out: Nuclear factor erythroid 2-related factor 2 (Homo sapiens) (UniProt Q16236); test: LTEA_HepaRG_NFE2L2: Life Technologies and Expression Analysis (LTEA) Assay for Nuclear factor erythroid 2-related factor 2 (NFE2L2) Transcription Factor using HepaRG (AID 2283527)
# Method in brief: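 Differentiated human HepaRG cells in serum-free induction medium were exposed for 48 h to eight concentrations (top 100 uM, half-log dilutions, 0.5% DMSO), in duplicate. NFE2L2 mRNA was quantified by TaqMan qRT-PCR, normalized to ACTB, GAPDH and POLR2A, with bidirectional fitting versus DMSO.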
# [15] = read-out: Signal transducer and activator of transcription 3 (Homo sapiens) (UniProt P40763); test: LTEA_HepaRG_STAT3: Life Technologies and Expression Analysis (LTEA) Assay for Signal transducer and activator of transcription (STAT3) using HepaRG (AID 2283529)
# Method in brief: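 Differentiated human HepaRG cells in serum-free induction medium were exposed in duplicate for 48 h to eight half-log concentrations up to 100 uM in 0.5% DMSO. STAT3 mRNA was quantified by TaqMan qRT-PCR, normalized to ACTB, GAPDH and POLR2A, and fitted bidirectionally against DMSO.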
# [16] = read-out: solute carrier (SLCO1B1), SLCO1B1 (gene 10599); test: LTEA_HepaRG_SLCO1B1: Life Technologies and Expression Analysis (LTEA) Assay for solute carrier (SLCO1B1) using HepaRG (AID 2283530)
# Method in brief: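 Gain or loss of SLCO1B1 mRNA is fitted against the 0.5% DMSO vehicle in human HepaRG liver cells treated 48 h at up to 100 uM in half-log steps. Expression comes from qRT-PCR normalized to endogenous controls.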
# [17] = read-out: sulfotransferase 2A1 (SULT2A1), SULT2A1 (gene 6822); test: LTEA_HepaRG_SULT2A1: Life Technologies and Expression Analysis (LTEA) Assay for sulfotransferase 2A1 (SULT2A1) using HepaRG (AID 2283531)
# Method in brief: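 Cells were plated and cultured 48 h, switched to serum-free induction medium, then dosed in duplicate for 48 h (8 concentrations, max 100 uM). RNA was isolated and SULT2A1 expression measured by qRT-PCR; gain or loss of signal fitted relative to DMSO.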
# [18] = read-out: Transforming Growth Factor (TGFA), TGFA (gene 7039); test: LTEA_HepaRG_TGFA: Life Technologies and Expression Analysis (LTEA) Assay for Transforming Growth Factor (TGFA) using HepaRG (AID 2283532)
# Method in brief: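 Differentiated human HepaRG cells, plated 48 h then switched to serum-free induction medium, were exposed in duplicate for 48 h to 8-point half-log series from 100 uM in 0.5% DMSO. TGFA mRNA measured by qRT-PCR, normalized to ACTB/GAPDH/POLR2A, bidirectional fit versus DMSO.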
# [19] = read-out: succinate dehydrogenase complex iron sulfur subunit B (SDHB), SDHB (gene 6390); test: LTEA_HepaRG_SDHB: Life Technologies and Expression Analysis (LTEA) Assay for succinate dehydrogenase complex iron sulfur subunit B (SDHB) using HepaRG (AID 2283528)
# Method in brief: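 SDHB transcript level read by TaqMan qRT-PCR, housekeeping-normalised (ACTB, GAPDH, POLR2A), after 48 h chemical treatment of plated HepaRG cells; eight concentrations top 100 uM, half-log steps, 0.5% DMSO, duplicates; fitted both directions against DMSO.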
# [20] = read-out: Nuclear factor NF-kappa-B p105 subunit (Homo sapiens) (UniProt P19838); test: LTEA_HepaRG_NFKB1: Life Technologies and Expression Analysis (LTEA) Assay for Nuclear Factor Kappa B Subunit 1 (NFKB1) using HepaRG (AID 2283521)
# Method in brief: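 NFKB1 transcript was measured by TaqMan qRT-PCR on Fluidigm arrays, normalised to three housekeeping genes and fitted in both directions against 0.5% DMSO. HepaRG cells were dosed in duplicate for 48 h in serum-free induction medium, eight half-log steps from 100 uM.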
# Nuclear factor erythroid 2-related factor 2 (Homo sapiens), sequence (Q16236 whole entry, looked up): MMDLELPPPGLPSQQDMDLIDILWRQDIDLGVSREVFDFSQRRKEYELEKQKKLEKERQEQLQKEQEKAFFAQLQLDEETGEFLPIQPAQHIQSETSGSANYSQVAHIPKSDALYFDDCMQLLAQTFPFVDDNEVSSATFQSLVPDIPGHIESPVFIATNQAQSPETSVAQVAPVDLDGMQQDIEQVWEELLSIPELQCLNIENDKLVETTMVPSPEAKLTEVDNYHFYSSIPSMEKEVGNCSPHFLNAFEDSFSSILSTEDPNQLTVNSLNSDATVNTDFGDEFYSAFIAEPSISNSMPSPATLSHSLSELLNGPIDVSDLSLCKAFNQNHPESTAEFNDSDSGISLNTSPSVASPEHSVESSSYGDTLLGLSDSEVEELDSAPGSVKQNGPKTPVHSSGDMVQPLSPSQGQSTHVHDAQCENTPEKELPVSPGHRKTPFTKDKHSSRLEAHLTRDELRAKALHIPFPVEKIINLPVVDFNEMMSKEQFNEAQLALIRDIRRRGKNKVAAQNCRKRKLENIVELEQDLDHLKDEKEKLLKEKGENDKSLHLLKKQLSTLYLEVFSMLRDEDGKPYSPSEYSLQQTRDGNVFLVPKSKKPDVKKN
# Signal transducer and activator of transcription 3 (Homo sapiens), sequence (P40763 whole entry, looked up): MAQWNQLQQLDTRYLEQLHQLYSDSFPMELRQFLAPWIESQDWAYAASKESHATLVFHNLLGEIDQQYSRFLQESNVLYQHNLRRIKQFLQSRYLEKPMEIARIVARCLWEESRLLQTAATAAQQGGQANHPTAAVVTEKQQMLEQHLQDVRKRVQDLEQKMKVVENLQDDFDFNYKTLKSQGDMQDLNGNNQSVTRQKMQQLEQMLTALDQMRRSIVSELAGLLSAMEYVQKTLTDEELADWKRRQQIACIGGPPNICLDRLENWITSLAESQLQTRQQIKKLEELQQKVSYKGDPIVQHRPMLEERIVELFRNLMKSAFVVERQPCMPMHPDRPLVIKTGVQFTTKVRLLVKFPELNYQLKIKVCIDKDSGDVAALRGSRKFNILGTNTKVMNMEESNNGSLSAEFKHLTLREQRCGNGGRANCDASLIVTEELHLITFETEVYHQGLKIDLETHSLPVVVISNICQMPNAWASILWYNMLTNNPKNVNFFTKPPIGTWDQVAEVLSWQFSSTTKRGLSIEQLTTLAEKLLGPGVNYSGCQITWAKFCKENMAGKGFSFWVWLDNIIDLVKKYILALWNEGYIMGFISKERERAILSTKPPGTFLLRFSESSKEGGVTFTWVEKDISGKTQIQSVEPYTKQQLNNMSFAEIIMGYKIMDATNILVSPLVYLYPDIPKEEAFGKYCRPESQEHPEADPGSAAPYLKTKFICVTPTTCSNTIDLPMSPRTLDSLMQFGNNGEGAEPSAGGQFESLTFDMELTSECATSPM
# Nuclear factor NF-kappa-B p105 subunit (Homo sapiens), sequence (P19838 whole entry, looked up): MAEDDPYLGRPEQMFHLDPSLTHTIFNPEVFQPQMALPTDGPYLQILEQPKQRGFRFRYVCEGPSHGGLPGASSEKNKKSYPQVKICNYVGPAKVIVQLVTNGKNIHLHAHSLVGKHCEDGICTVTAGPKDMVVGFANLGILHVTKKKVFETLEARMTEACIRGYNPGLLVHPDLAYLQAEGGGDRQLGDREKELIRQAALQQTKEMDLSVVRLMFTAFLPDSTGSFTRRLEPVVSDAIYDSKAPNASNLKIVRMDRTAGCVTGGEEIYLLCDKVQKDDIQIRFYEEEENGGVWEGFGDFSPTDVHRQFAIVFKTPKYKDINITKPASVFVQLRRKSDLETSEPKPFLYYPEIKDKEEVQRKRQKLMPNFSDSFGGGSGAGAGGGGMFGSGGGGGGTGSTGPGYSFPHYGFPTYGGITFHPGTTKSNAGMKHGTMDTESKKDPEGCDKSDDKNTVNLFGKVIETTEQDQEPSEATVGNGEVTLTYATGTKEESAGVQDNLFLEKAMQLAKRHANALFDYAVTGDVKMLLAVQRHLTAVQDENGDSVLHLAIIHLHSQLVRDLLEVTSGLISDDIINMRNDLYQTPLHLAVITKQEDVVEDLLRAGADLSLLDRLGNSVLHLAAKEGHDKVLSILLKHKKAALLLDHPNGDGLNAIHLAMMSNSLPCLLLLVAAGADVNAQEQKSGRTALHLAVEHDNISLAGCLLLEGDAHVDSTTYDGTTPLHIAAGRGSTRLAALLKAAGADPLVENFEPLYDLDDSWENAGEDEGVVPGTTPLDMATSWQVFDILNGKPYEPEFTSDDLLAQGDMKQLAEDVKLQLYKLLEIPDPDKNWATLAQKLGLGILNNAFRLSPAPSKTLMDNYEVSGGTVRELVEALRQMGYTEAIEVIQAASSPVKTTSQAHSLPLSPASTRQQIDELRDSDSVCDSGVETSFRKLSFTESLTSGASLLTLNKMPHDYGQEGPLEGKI
smiles,measurement,setting,value
OCC(CO)(CO)CO,outcome,[1],inactive
same,outcome,[2],inactive
same,outcome,[3],inactive
same,outcome,[4],inactive
same,outcome,[5],inactive
same,outcome,[6],inactive
same,outcome,[7],inactive
same,outcome,[8],inactive
same,outcome,[9],inactive
same,outcome,[10],inactive
same,outcome,[11],inactive
same,outcome,[12],inactive
same,outcome,[13],inactive
same,outcome,[14],inactive
same,outcome,[15],inactive
same,outcome,[16],inactive
same,outcome,[17],inactive
same,outcome,[18],inactive
CCOc1ccc2[nH]cc(C(=O)NCc3ccccc3)c(=O)c2n1,outcome,[1],inactive
same,outcome,[2],inactive
same,outcome,[3],inactive
same,outcome,[4],inactive
same,outcome,[5],inactive
same,outcome,[6],inactive
same,outcome,[7],inactive
same,AC50,[8],50 µM (active)
same,outcome,[9],inactive
same,outcome,[10],inactive
same,outcome,[11],inactive
same,outcome,[12],inactive
same,outcome,[13],inactive
same,outcome,[14],inactive
same,outcome,[19],inactive
same,outcome,[15],inactive
same,outcome,[16],inactive
same,outcome,[17],inactive
same,outcome,[18],inactive
NNC(=O)c1ccncc1,outcome,[1],inactive
same,outcome,[2],inactive
same,outcome,[4],inactive
same,outcome,[5],inactive
same,outcome,[6],inactive
same,outcome,[7],inactive
same,outcome,[8],inactive
same,outcome,[20],inactive
same,outcome,[9],inactive
same,outcome,[10],inactive
same,outcome,[11],inactive
same,outcome,[12],inactive
same,outcome,[13],inactive
same,outcome,[14],inactive
same,outcome,[19],inactive
same,outcome,[15],inactive
same,outcome,[16],inactive
same,outcome,[17],inactive
same,outcome,[18],inactive
CCCCCCCC1CCC(=O)O1 (stereo unspecified),outcome,[1],inactive
same,outcome,[2],inactive
same,outcome,[3],inactive
same,outcome,[4],inactive
same,outcome,[5],inactive
same,outcome,[6],inactive
same,outcome,[7],inactive
same,outcome,[8],inactive
same,outcome,[9],inactive
same,outcome,[10],inactive
same,outcome,[11],inactive
same,outcome,[12],inactive
same,outcome,[13],inactive
same,outcome,[19],inactive
same,outcome,[15],inactive
same,outcome,[16],inactive
same,outcome,[17],inactive
same,outcome,[18],inactive
O=C1CN(N=Cc2ccc([N+](=O)[O-])o2)C(=O)N1,outcome,[1],inactive
same,outcome,[2],inactive
same,AC50,[3],91.3 µM (active)
same,outcome,[4],inactive
same,outcome,[5],inactive
same,AC50,[6],80.1 µM (active)
same,outcome,[7],inactive
same,outcome,[8],inactive
same,outcome,[9],inactive
same,outcome,[10],inactive
same,AC50,[11],32.7 µM (active)
same,AC50,[12],57.6 µM (active)
same,outcome,[13],inactive
same,AC50,[19],16.1 µM (active)
same,outcome,[15],inactive
same,outcome,[16],inactive
same,outcome,[17],inactive
same,outcome,[18],inactive
OCCNCCO,outcome,[1],inactive
same,outcome,[2],inactive
same,outcome,[3],inactive
same,outcome,[4],inactive
same,outcome,[5],inactive
same,outcome,[6],inactive
same,outcome,[7],inactive
same,outcome,[8],inactive
same,outcome,[9],inactive
same,outcome,[10],inactive
same,AC50,[11],50 µM (active)
same,AC50,[12],50 µM (active)
same,outcome,[13],inactive
same,outcome,[14],inactive
same,outcome,[19],inactive
same,outcome,[15],inactive
same,outcome,[16],inactive
same,AC50,[17],21.9 µM (active)
same,outcome,[18],inactive
